From paper PMC7819943, “Rice protein-binding microarrays: a tool to detect cis-acting elements near promoter regions in rice” come the findings set out here.

In all, about 35,000 sequences were measured (“fluorescence intensity (a.u.)”: median about 10,000, highest 2% from about 52,000 on). For the sample, the highest values were picked, then their nearest neighbours and some sequences at random.

This test has as its target T1, OsWOX13 (Oryza sativa, UniProt Q5QMM3 1-267).
T1 sequence: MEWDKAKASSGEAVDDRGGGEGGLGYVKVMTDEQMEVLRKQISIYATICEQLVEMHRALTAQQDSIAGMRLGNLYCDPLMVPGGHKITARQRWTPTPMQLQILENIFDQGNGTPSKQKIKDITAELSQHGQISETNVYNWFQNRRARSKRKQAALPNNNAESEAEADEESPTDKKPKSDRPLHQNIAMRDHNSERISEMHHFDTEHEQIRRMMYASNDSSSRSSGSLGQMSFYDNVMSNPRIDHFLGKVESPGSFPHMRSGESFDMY
The test is described as follows: protein-binding microarray (RPBM); PBS, 2% BSA, 51.3 ng/ul salmon testes DNA, 50 uM zinc acetate, 200 nM TF, 25 C, 1 h; high values mean tight binding. The following applies: protein: recombinant; tags: N-terminal polyhistidine and DsRed monomer fusion (pET32a); label: CyDye5-dUTP incorporated in the synthesized complementary strand; 3' TTTTT single-stranded linker to array surface; dsDNA, one strand shown. The method in brief: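 Binding signal is reported as fluorescence intensity per feature (arbitrary units) from an Axon 4000B scanner. Incubation used 200 nM of each Ni–NTA-purified, N-terminally polyhistidine- and DsRed-fused transcription factor from E. coli BL21-CodonPlus on a double-stranded custom Agilent array for 1 h at 25 °C, with 50 µM zinc acetate in the buffer, followed by washing.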
Turning to “CTCCGGTTTAATTTTAATTGATGTTTTGGACAATGGCACGCGGAGTCACCTAGTGCAG”, the binding signal is 44900 fluorescence intensity (a.u.).
Then “TGGCACACTAATTAGGGAGAAAATCTCTATCTTGTGTTGTCGGAGTCACCTAGTGCAG”, with 9710 fluorescence intensity (a.u.).
As for “ACCTTCACTTGATTGCTGGTGGTAGTAGTAGTAGTAGTACCGGAGTCACCTAGTGCAG”, the binding signal was 21700 fluorescence intensity (a.u.).
For the sequence “GCCGGTGATTGGCGTGGCGTGGCGTGGCGTGGCGCGGTGTCGGAGTCACCTAGTGCAG”, the binding signal was 52600 fluorescence intensity (a.u.).
Consider “CACTTAACTGAACACTTACTTCTCGGTGACAAGTGAAATGCGGAGTCACCTAGTGCAG”, for which the binding signal was 10800 fluorescence intensity (a.u.).
The value for “TCATGATTAAGATGGGCTCACTATGTAATTTTATTTATAACGGAGTCACCTAGTGCAG” was 8240 fluorescence intensity (a.u.).
Then “TCTGATTGACGGTGTTTGCAAGCAGAGTTCCTCTTCTTGGCGGAGTCACCTAGTGCAG”, with 61500 fluorescence intensity (a.u.); and “ACAATGATTGATTAATGTTTGATAGTAACAGCCATGAGAGCGGAGTCACCTAGTGCAG”, with 58800 fluorescence intensity (a.u.).
Then “TGGAAATTGATGGAGGATGATCTGCAATTAGAAAGAAGAACGGAGTCACCTAGTGCAG”, with 29700 fluorescence intensity (a.u.); and “GTCATTTTAATTGCAAATGCTTTTATATGTTGTTTCTTTCCGGAGTCACCTAGTGCAG”, with 6630 fluorescence intensity (a.u.).
For the sequence “AGGAGGCGGGGCGGGGCGGCGGCGGCGGCGGCGGCGCCCGCGGAGTCACCTAGTGCAG”, the binding signal was 5340 fluorescence intensity (a.u.).
Then “ATGGAAATTGATTAGGAGATTATTGATGCGATAAGTAGTACGGAGTCACCTAGTGCAG”, with 37000 fluorescence intensity (a.u.); and “TATGACAGGTGGGATTAGGTATTAATAGTGTAGTATGTAACGGAGTCACCTAGTGCAG”, with 8510 fluorescence intensity (a.u.); and “TGGCCTTGATTTGCTTCCTGAATGTGCCTGCTTCCTTACACGGAGTCACCTAGTGCAG”, with 18100 fluorescence intensity (a.u.).
For the sequence “ACTAATCATCACATCGCTGTCTCAGATTCTCAGTGACAGACGGAGTCACCTAGTGCAG”, the binding signal is 4120 fluorescence intensity (a.u.).
Consider “TTCAATTGATATAGACACAGATCTATGTGATTCACTGACACGGAGTCACCTAGTGCAG”, for which the binding signal was 21700 fluorescence intensity (a.u.).
As to “TAAATTTTGACTGATAAGTATAAGTATAAGCGAAAAGATTCGGAGTCACCTAGTGCAG”, the binding signal was 12400 fluorescence intensity (a.u.).
In the case of “TTTTGATCACACCATGATTGATGCACAAATCCATATGAACCGGAGTCACCTAGTGCAG”, the binding signal was 36800 fluorescence intensity (a.u.).
Consider “ATTACATACCTGATTGAGTTGGTACTACAAGGCAGGGAGCCGGAGTCACCTAGTGCAG”, for which the binding signal is 16400 fluorescence intensity (a.u.).
Then “CACTATAGTTACAGTGTAATTACATGCAAGTTACAGTGTACGGAGTCACCTAGTGCAG”, with 5020 fluorescence intensity (a.u.); and “GTAAATTGGCATTGGTTTGATTTATGTTTGCAATGCAGCGCGGAGTCACCTAGTGCAG”, with 58200 fluorescence intensity (a.u.); and “CATTAATTAGATTGAGACAGTACTGAGATGATTGCCGCCCCGGAGTCACCTAGTGCAG”, with 65200 fluorescence intensity (a.u.).
Then “TCATGTCATAAATTAAATTATTTGAAATTATTTGGTACAGCGGAGTCACCTAGTGCAG”, with 13900 fluorescence intensity (a.u.); and “ATTAAATAATTTCTTTGATAAAATTGTTTTGCAGGCATATCGGAGTCACCTAGTGCAG”, with 22300 fluorescence intensity (a.u.); and “AAAATAAACAAATCTATCCACTAACAATTTGACATGATATCGGAGTCACCTAGTGCAG”, with 7240 fluorescence intensity (a.u.).
The value for “GTCATCAATGATTCAGTGTTAACTACTCCATTTCTAGAAACGGAGTCACCTAGTGCAG” was 3880 fluorescence intensity (a.u.); that for “CATCATGATTTGATGATGGATTAATTATGCTTAATAAATTCGGAGTCACCTAGTGCAG” was 55300 fluorescence intensity (a.u.).
Consider “ATATTTAATTTGATACTACCTATAAACCGCACAAGCTGCACGGAGTCACCTAGTGCAG”, for which the binding signal was 16800 fluorescence intensity (a.u.).
“ATTTGAATAATTAGGGAGTCTATGAACAGAAACATAGACCCGGAGTCACCTAGTGCAG”: the binding signal is 6000 fluorescence intensity (a.u.).
Then “TTATATTTAGATTGAAGCCAAAATAACCTAAGTTCACTATCGGAGTCACCTAGTGCAG”, with 8620 fluorescence intensity (a.u.).
As for “TTGACTGATTGCACGTCCAACCATAATTTCTTTTCGTCCACGGAGTCACCTAGTGCAG”, the binding signal was 58600 fluorescence intensity (a.u.).
Then “GATAAATTAATAAAATTATCAAAATTTTATGATTGGTTTACGGAGTCACCTAGTGCAG”, with 54900 fluorescence intensity (a.u.); and “TTAAATCAATAATTAAATATATTTTCATAATAAATTTGTGCGGAGTCACCTAGTGCAG”, with 27500 fluorescence intensity (a.u.); and “TGGAATTCATCTAATTATATCATTTTCCTCCATACTAGCTCGGAGTCACCTAGTGCAG”, with 3430 fluorescence intensity (a.u.).
The value for “TAAATATATTGTCAAATTATATTTAATGTTTTATTTGATACGGAGTCACCTAGTGCAG” was 3180 fluorescence intensity (a.u.).
Then “TAAAATTTGGAACTGAAATTTCTAACATTTCGGGTCCATCCGGAGTCACCTAGTGCAG”, with 4680 fluorescence intensity (a.u.).
With “GCCTAAGATAATTGATAAGAGTGCTTAAAGTGTACAACCGCGGAGTCACCTAGTGCAG”, the binding signal is 37500 fluorescence intensity (a.u.).
The value for “TATGATTGGCATGGCCTGAATGGATGGATGAATTTTGGATCGGAGTCACCTAGTGCAG” was 58500 fluorescence intensity (a.u.); that for “TACTGATGAGCCACTGACGGGTGGGGCCAGTTGACTGACACGGAGTCACCTAGTGCAG” was 6930 fluorescence intensity (a.u.).
The value for “AATAGATAGATTGATACCACCACTTAACTATACTAATGCTCGGAGTCACCTAGTGCAG” was 63700 fluorescence intensity (a.u.); that for “TAAACCTAATTAATCATCATTAGCAAATGTTTACTGTAGCCGGAGTCACCTAGTGCAG” was 30400 fluorescence intensity (a.u.); that for “TTATGGCTAATCATGAACTAATTAGACTCAAAAGATTCGTCGGAGTCACCTAGTGCAG” was 23700 fluorescence intensity (a.u.).
Then “TCTTGACACCGGCCGGATTGATCTATCATCCATCCATCGACGGAGTCACCTAGTGCAG”, with 12300 fluorescence intensity (a.u.); and “AGTTGACAGTTCCAATTAATCGTTCATGCGACCCAATTGACGGAGTCACCTAGTGCAG”, with 21500 fluorescence intensity (a.u.); and “TTTTGATTGCACCTTGCTTCTCGTATACACCCTCACCTATCGGAGTCACCTAGTGCAG”, with 22200 fluorescence intensity (a.u.).
With “GTGAATTTGATAGGGCGATAAGGATAATAAACAAGAACATCGGAGTCACCTAGTGCAG”, the binding signal is 3540 fluorescence intensity (a.u.).
Then “TGCCGATTGATCTTTTATCCTTTGGGGCATATGCTCGAGTCGGAGTCACCTAGTGCAG”, with 24400 fluorescence intensity (a.u.).
